Common to all, as to settings: concentration: 1 μM, replicates: in singlicate; n = 1
Experiment [1] concerns BMX.
Experiment [2] deals with BRAF.
Experiment [3] relates to T1, BRK.
T1 construct: gene PTK6

Experiment [4] has as its system BRSK1.
Experiment [5] has as its system BRSK2.
The subject of experiment [6] is BTK.
Experiment [7] relates to BUB1.
For experiment [8], the system named is CAMK1B.
Experiment [9] relates to CAMK1D.
In experiment [10] the test system is CAMK1G.
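Note: KINOMEscan kinase panel screen.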

For `Cl.Cl.NCC(C(=O)Nc1cc(Br)c(-c2ccnc3[nH]ccc23)s1)c1ccccc1` (stereo not shown) [GSK1269851], the “%Inh” value in [1] was 12%; in experiment [2], 1%; in [3], 7%; in experiment [4], 6%; in experiment [5], 0%; in experiment [6], 0%. Further, the “%Inh” value was 59% in experiment [7], 24% in [8], 0% in [9] and 0% in experiment [10].
Regarding `CCc1ccc(-c2ccc3c(c2)-c2c(cnn2C)S(=O)(=O)N3C)cc1`, the “%Inh” value was determined as 0% in [1]; 0% in experiment [2]; 1% in [3]; 19% in [4]; 0% in experiment [5]; 3% in experiment [6]. The “%Inh” value in experiment [7] came out at 15%; in experiment [8], 0%; in experiment [9], 0%; in experiment [10] it was 5%.
In the case of `CC(=O)Nc1nc2cnc(Nc3cc(NC(=O)c4cccc(C5(C#N)CC5)c4Cl)ccc3C)nc2s1`, the “%Inh” value came out at 1% in experiment [1]; 99.4% in experiment [2]; 30% in experiment [3]; 10% in [4]; 0% in experiment [5]; 0% in [6]. Further, the “%Inh” value came out at 0% in [7], 0% in [8], 30% in experiment [9] and 0% in [10].
Consider `CCS(=O)(=O)c1ccc(OC)c(Nc2nccc(-c3c(-c4cccc(NC(=O)c5c(F)cccc5F)c4)nn4ncccc34)n2)c1` [GSK326180], for which the “%Inh” value in experiment [1] is 0%; in experiment [2], 90%; in experiment [3] it was 93.5%; in experiment [4], 0%; in experiment [5], 0%; in experiment [6], 15%. The “%Inh” value in experiment [7] came out at 28%; in experiment [8], 33%; in [9] it was 12%; in experiment [10] it was 7%.
Turning to `O=C(NC1CCN(c2ccnc(Nc3ccc(F)cc3)n2)C1)c1cc2ccccc2s1` (stereo not shown) [GSK1379716], the “%Inh” value was 22% in [1]; 0% in experiment [2]; 25% in experiment [3]; 18% in experiment [4]; 9% in experiment [5]; 0% in experiment [6]. Besides, the “%Inh” value in experiment [7] is given as 64%; in experiment [8] it was 9%; in experiment [9], 17%; in [10], 0%.
With `O=C(Nc1n[nH]c2nc(-c3ccc(O)cc3)ccc12)C1CC1` [SB-710363], the “%Inh” value in [1] is 22%; in experiment [2], 0%; in experiment [3], 0%; in [4], 26%; in [5], 11%; in [6], 0%. In addition, the “%Inh” value in [7] is recorded as 0%; in experiment [8] it was 0%; in [9], 0%; in experiment [10], 4%.
`c1ccc(-c2n[nH]cc2Nc2ccnc3ccccc23)nc1` [GW694077]: the “%Inh” value in [1] is 6%; in experiment [2], 0%; in experiment [3], 0%; in [4], 0%; in experiment [5] it was 0%; in experiment [6], 0%. For the same compound, the “%Inh” value in [7] is on record as 88%; in [8], 49%; in experiment [9] it was 30%; in experiment [10], 9%.
Take `Cc1cccc(Nc2nc(N[C@H]3CCNC3)ncc2C(N)=O)c1.Cl` [GSK2197149]: the “%Inh” value in experiment [1] turned out to be 16%; in experiment [2] it was 4%; in [3], 7%; in [4], 0%; in [5], 0%; in [6] it was 0%. Further, the “%Inh” value is reported as 44% in [7], 68% in experiment [8], 55% in [9] and 8% in experiment [10].
Consider `CCn1c(-c2nonc2N)nc2c(C#CC(C)(C)O)nc(OC[C@H](N)c3ccccc3)cc21` [GSK943949], for which the “%Inh” value in [1] was found to be 2%; in [2], 42%; in experiment [3] it was 0%; in [4], 0%; in experiment [5], 50%; in experiment [6] it was 0%. The “%Inh” value in [7] worked out at 13%; in [8], 0%; in experiment [9], 10%; in experiment [10], 0%.
Take `CC(C)c1nc(-c2cccc(NS(=O)(=O)c3c(F)cccc3F)c2F)c(-c2ccnc(Nc3ccc(N4CCOCC4)nc3)n2)s1` [GSK2008607]: the “%Inh” value in experiment [1] was 99.2%; in experiment [2] it was 99.9%; in [3], 88%; in [4], 49%; in experiment [5] it was 75%; in experiment [6] it was 95.3%. Moreover, the “%Inh” value in [7] turned out to be 98%; in experiment [8], 67%; in experiment [9], 94.3%; in experiment [10], 42%.
In the case of `CC(=O)N1CCN(c2ccc(Nc3nccc(-c4sc(C(C)C)nc4-c4cccc(NS(=O)(=O)c5cccc(Cl)c5)c4)n3)cn2)CC1` [GSK1660437], the “%Inh” value stood at 56% in [1]; 99.3% in experiment [2]; 91.8% in [3]; 0% in experiment [4]; 2% in [5]; 36% in [6]. The “%Inh” value in [7] was 91%; in [8], 0%; in [9], 12%; in experiment [10] it was 0%.
As for `Cc1ccc(C(=O)Nc2ccc(Nc3ccnc4cc(-c5nccs5)ccc34)cc2O)cc1.Cl` [GW494702], the “%Inh” value was 18% in [1]; 1% in experiment [2]; 38% in experiment [3]; 0% in experiment [4]; 0% in [5]; 100% in [6]. For the same compound, the “%Inh” value in experiment [7] was determined as 35%; in experiment [8], 8%; in experiment [9], 0%; in experiment [10], 15%.
In the case of `COc1cccc(C2=C(Nc3ccc(Cl)c(C(=O)O)c3)C(=O)NC2=O)c1` [SB-390769], the “%Inh” value is reported as 0% in experiment [1]; 13% in experiment [2]; 38% in [3]; 0% in [4]; 0% in experiment [5]; 25% in [6]. For the same compound, the “%Inh” value was determined as 44% in experiment [7], 28% in [8], 0% in [9] and 0% in experiment [10].
In the case of `Nc1n[nH]c2cnc(-c3ccccc3)cc12` [SB-642124], the “%Inh” value in experiment [1] is 5%; in [2] it was 7%; in experiment [3], 19%; in [4], 13%; in experiment [5] it was 7%; in experiment [6], 0%. For the same compound, the “%Inh” value came out at 44% in experiment [7], 8% in experiment [8], 0% in experiment [9] and 10% in [10].
Consider `Cc1occc1-c1ncc(OC[C@@H](N)Cc2c[nH]c3ccccc23)cc1-c1ccc2[nH]nc(C)c2c1.O=C(O)C(F)(F)F` [GSK682037], for which the “%Inh” value in experiment [1] stood at 22%; in [2], 0%; in [3], 7%; in experiment [4] it was 0%; in [5], 0%; in experiment [6] it was 0%. For the same compound, the “%Inh” value was found to be 23% in [7], 29% in experiment [8], 82% in [9] and 27% in experiment [10].
With `CN1CCN(CCCNc2nccc(-c3c(-c4ccc(F)cc4)nn4cc(C(F)(F)F)ccc34)n2)CC1` [GW621581], the “%Inh” value in experiment [1] turned out to be 0%; in experiment [2] it was 41%; in experiment [3], 9%; in experiment [4], 2%; in experiment [5] it was 1%; in experiment [6], 0%. For the same compound, the “%Inh” value in experiment [7] was determined as 26%; in experiment [8], 5%; in [9] it was 11%; in experiment [10] it was 0%.

These data come from article PMC5540273 (PLoS ONE, 2017).
